Measured values published in PubChem BioAssay AID1159580 (chemical genetic matrix, 2015).
“And” between values parts separate entries of the source, which are not always exact repeats. Identical values can stand only once. The campaign covered roughly 5,500 compounds. About 2,000 (36%) were called active. Roughly 18% stayed inconclusive and do not appear here. Rule as the data show it: active = normalized growth mostly below about 0.91 (no sharp cut-off); inconclusive = no clear call, values can overlap the other calls; inactive = mostly above about 0.92. The list shows a part of the results.

Assay: chemical genetic growth profiling, strain panel (AID 1159580);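 also: tested at 20 µM; growth read once vehicle control cultures reached saturation at 30 °C; 1 = growth at the plate median or of vehicle wells; lower values mean less growth of the strain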
Details: growth OD

Measured: normalized growth

OCCN1CCN(CCCN2c3ccccc3Sc3ccc(Cl)cc32)CC1
inactive: S. cerevisiae deletion strains, locus YJR075W, strain HOC1, hits give low values 1 | S. cerevisiae deletion strains, locus YKL009W, strain mrt4, hits give low values 0.982 | S. cerevisiae deletion strains, locus YKL068W, hits give low values 0.999 | S. cerevisiae deletion strains, locus YKL085W, strain MDH1 (second series), hits give low values 1 | S. cerevisiae deletion strains, locus YKL085W, strain MDH1, hits give low values 1 | S. cerevisiae deletion strains, locus YKL160W, strain elf1, hits give low values 0.996 | S. cerevisiae deletion strains, locus YKL190W, strain CNB1, hits give low values 1.01 | S. cerevisiae deletion strains, locus YKR001C, strain vps1, hits give low values 1.03 | S. cerevisiae deletion strains, locus YKR026C, strain gcn3, hits give low values 1 | S. cerevisiae deletion strains, locus YKR091W, strain srl3, hits give low values 1 | S. cerevisiae deletion strains, locus YLL001W, strain dnm1, hits give low values 1.01 | S. cerevisiae deletion strains, locus YLL026W, hits give low values 0.999 | S. cerevisiae deletion strains, locus YLL041C, strain sdh2, hits give low values 1 | S. cerevisiae deletion strains, locus YLR027C, strain aat2, hits give low values 1 | S. cerevisiae deletion strains, locus YLR039C, strain RIC1, hits give low values 1.24 | S. cerevisiae deletion strains, locus YLR058C, strain SHM2, hits give low values 1.01 | S. cerevisiae deletion strains, locus YLR102C, strain apc9, hits give low values 0.991 | S. cerevisiae deletion strains, locus YLR113W, strain HOG1, hits give low values 0.98 | S. cerevisiae deletion strains, locus YLR221C, strain rsa3, hits give low values 1 | S. cerevisiae deletion strains, locus YLR258W, strain gsy2, hits give low values 1 | S. cerevisiae deletion strains, locus YLR262C, strain YPT6 (second series), hits give low values 1.06 | S. cerevisiae deletion strains, locus YLR262C, strain YPT6, hits give low values 1.32 | S. cerevisiae deletion strains, locus YLR268W, strain sec22, hits give low values 0.935 | S. cerevisiae deletion strains, locus YLR320W, strain mms22, hits give low values 0.964 | S. cerevisiae deletion strains, locus YLR330W, strain CHS5, hits give low values 1.01 | S. cerevisiae deletion strains, locus YLR342W, strain FKS1 (second series), hits give low values 0.958 | S. cerevisiae deletion strains, locus YLR342W, strain FKS1, hits give low values 0.994 | S. cerevisiae deletion strains, locus YLR357W, strain rsc2, hits give low values 0.983 | S. cerevisiae deletion strains, locus YLR370C, strain arc18, hits give low values 1 | S. cerevisiae deletion strains, locus YLR371W, strain rom2, hits give low values 0.992 | S. cerevisiae deletion strains, locus YLR384C, strain iki3, hits give low values 1 | S. cerevisiae deletion strains, locus YLR418C, strain cdc73, hits give low values 0.894 | S. cerevisiae deletion strains, locus YML016C, strain PPZ1, hits give low values 1.02 | S. cerevisiae deletion strains, locus YML032C, strain rad52, hits give low values 0.961 | S. cerevisiae deletion strains, locus YML120C, strain ndi1, hits give low values 1 | S. cerevisiae deletion strains, locus YML124C, strain tub3, hits give low values 0.991 | S. cerevisiae deletion strains, locus YMR058W, strain fet3, hits give low values 0.995 | S. cerevisiae deletion strains, locus YMR078C, strain ctf18, hits give low values 0.986 | S. cerevisiae deletion strains, locus YMR125W, strain sto1, hits give low values 1.01 | S. cerevisiae deletion strains, locus YMR129W, hits give low values 1 | S. cerevisiae deletion strains, locus YMR205C, strain PFK2, hits give low values 0.977 | S. cerevisiae deletion strains, locus YMR223W, strain ubp8, hits give low values 0.984 | S. cerevisiae deletion strains, locus YMR231W, strain pep5, hits give low values 1 | S. cerevisiae deletion strains, locus YMR263W, strain SAP30, hits give low values 1 | S. cerevisiae deletion strains, locus YMR307W, strain GAS1, hits give low values 1.1 | S. cerevisiae deletion strains, locus YNL067W, strain RPL9B, hits give low values 0.989 | S. cerevisiae deletion strains, locus YNL071W, strain lat1, hits give low values 1.01 | S. cerevisiae deletion strains, locus YNL128W, strain TEP1, hits give low values 1 | S. cerevisiae deletion strains, locus YNL153C, strain GIM3, hits give low values 0.983 and 0.891 | S. cerevisiae deletion strains, locus YNL175C, strain NOP13, hits give low values 1.03 | S. cerevisiae deletion strains, locus YNL183C, strain NPR1, hits give low values 0.947 | S. cerevisiae deletion strains, locus YNL197C, strain WHI3, hits give low values 1.02 | S. cerevisiae deletion strains, locus YNL209W, strain ssb2, hits give low values 0.997 | S. cerevisiae deletion strains, locus YNL224C, strain SQS1, hits give low values 1.02 | S. cerevisiae deletion strains, locus YNL233W, strain BNI4, hits give low values 0.986 | S. cerevisiae deletion strains, locus YNL248C, strain rpa49, hits give low values 0.998 | S. cerevisiae deletion strains, locus YNL250W, strain rad50, hits give low values 0.985 | S. cerevisiae deletion strains, locus YNL271C, strain bni1, hits give low values 0.996 | S. cerevisiae deletion strains, locus YNL298W, strain CLA4, hits give low values 0.976 | S. cerevisiae deletion strains, locus YNL307C, strain MCK1, hits give low values 0.973 | S. cerevisiae deletion strains, locus YNL322C, strain KRE1 (second series), hits give low values 1 | S. cerevisiae deletion strains, locus YNL322C, strain KRE1, hits give low values 1.01 | S. cerevisiae deletion strains, locus YNR049C, strain mso1, hits give low values 1.01 | S. cerevisiae deletion strains, locus YNR052C, strain pop2, hits give low values 1 | S. cerevisiae deletion strains, locus YOL006C, strain TOP1, hits give low values 1.01 | S. cerevisiae deletion strains, locus YOL012C, strain htz1 0.889 | S. cerevisiae deletion strains, locus YOL147C, strain pex11, hits give low values 0.992 | S. cerevisiae deletion strains, locus YOR001W, strain rrp6, hits give low values 0.976 | S. cerevisiae deletion strains, locus YOR061W, strain CKA2, hits give low values 1.02 | S. cerevisiae deletion strains, locus YOR069W, strain VPS5, hits give low values 1.01 | S. cerevisiae deletion strains, locus YOR070C, strain gyp1, hits give low values 0.994 | S. cerevisiae deletion strains, locus YOR080W, strain dia2, hits give low values 1 | S. cerevisiae deletion strains, locus YOR083W, strain WHI5 (second series), hits give low values 0.973 | S. cerevisiae deletion strains, locus YOR083W, strain WHI5, hits give low values 0.991 | S. cerevisiae deletion strains, locus YOR106W, strain vam3, hits give low values 0.962 | S. cerevisiae deletion strains, locus YOR136W, strain idh2, hits give low values 0.998 | S. cerevisiae deletion strains, locus YOR144C, strain elg1, hits give low values 1 | S. cerevisiae deletion strains, locus YOR184W, strain ser1, hits give low values 0.985 | S. cerevisiae deletion strains, locus YOR231W, strain MKK1, hits give low values 0.997 | S. cerevisiae deletion strains, locus YOR265W, strain rbl2, hits give low values 0.998 | S. cerevisiae deletion strains, locus YOR270C, strain vph1, hits give low values 1.04 | S. cerevisiae deletion strains, locus YOR290C, strain snf2, hits give low values 0.968 | S. cerevisiae deletion strains, locus YOR316C, strain cot1, hits give low values 0.994 | S. cerevisiae deletion strains, locus YPL051W, strain arl3, hits give low values 0.975 | S. cerevisiae deletion strains, locus YPL055C, strain LGE1, hits give low values 0.99 | S. cerevisiae deletion strains, locus YPL078C, strain atp4, hits give low values 1 | S. cerevisiae deletion strains, locus YPL106C, strain sse1, hits give low values 1.03 | S. cerevisiae deletion strains, locus YPL240C, strain hsp82, hits give low values 0.995 | S. cerevisiae deletion strains, locus YPL241C, strain CIN2, hits give low values 1.02 | S. cerevisiae deletion strains, locus YPL256C, strain CLN2, hits give low values 1.01 | S. cerevisiae deletion strains, locus YPR119W, strain clb2, hits give low values 0.991 | S. cerevisiae deletion strains, locus YPR141C, strain kar3, hits give low values 0.996 | S. cerevisiae deletion strains, locus YPR163C, strain tif3, hits give low values 0.987 | S. cerevisiae deletion strains, locus YPR167C, strain met16, hits give low values 1 | S. cerevisiae deletion strains, strain wtn01, hits give low values 0.951 | S. cerevisiae strains, strain wild type, hits give low values 1.01
